High-throughput results (PubChem BioAssay)
KCNQ2 inh = rat KCNQ2 potassium channel inhibitors, primary screen, cell-based, CHO-K1, FluxOR thallium flux, B-score | 20 min; stronger effect = lower value | B-score at 10 µM | actives 1.1% (n = 310,000) | AID 2156, 2009;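 active = fluorescence ratio B-score at most minus 3 library SDs, with starting brightness B-score within 2 library SDs, cut at about -5.5 in these data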
KCNQ2 enhance = potentiators of rat KCNQ2 potassium channel. CHO-K1 KCNQ2, FluxOR thallium flux fluorescence; stronger effect = higher value. B-score at 10 µM. actives 0.54% (n = 310,000). AID 2239, 2010. Potassium voltage-gated channel subfamily KQT member 2 (Rattus norvegicus), O88943;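 active = fluorescence ratio B-score at least 3 SD of library B-scores, with initial fluorescence B-score within 3 of them, cut at about 5.3 in these data; same plate scores as AID 2156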;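 note: B-score of peak minus minimum over baseline fluorescence ratio after K+ and Tl+ stimulus; positive B-score means potentiation of KCNQ2 with more thallium influx and brighter signal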
Starred values were filed as active, the others as inactive; i = inactive; x = not tested or not shown. Compounds with a hit are over-represented: about 1.6% of the library has one in this group of screens.

SMILES	KCNQ2 inh	KCNQ2 enhance
CCN(CC)C(=O)/C(=C/c1ccc2c(c1)OCO2)NC(=O)c1ccc(Br)cc1	-5.9*	-5.9
O=C(Cn1ncc2c(=O)oc3ccccc3c21)NCC1CCCO1 (stereo not drawn)	i	1.5
CCn1c(NCc2cc(Cl)ccc2O)nc2ccccc21	-5.6*	-5.6
CCOC(=O)CSc1nc2ccccc2c(=O)n1CC1CCCC1	-6.1*	-6.1
COc1ccc(C)cc1NC(=O)C(Sc1nnc2ccccn12)c1ccccc1 (stereo not drawn)	i	x
COc1ccccc1NC(=O)CN(Cc1ccco1)C(=O)c1ccc(=O)[nH]c1	i	x
O=C1C2C(c3ccccc3)CC=CC2[C@H](c2ccc(C(F)(F)F)cc2)N1Cc1ccccc1 (stereo partly drawn)	-7.8*	-7.8
C/C(=N\Nc1nc2ccccc2[nH]1)c1ccc(C)o1	i	0.11
CNCc1c(C)nn(-c2ccccc2)c1C	i	10*
Cc1ccc(S(=O)(=O)NC2c3cccc4cccc(c34)C2Sc2nncn2C)cc1 (stereo not drawn)	i	1.5
Cc1ccc2nc(SCC(=O)N3CCC(Cc4ccccc4)CC3)nc(=O)n2c1	i	2
CCCCN=C(Nc1ccc(Cl)cc1)c1cccnc1	i	1.5
O=C(CN1CCC(C(=O)c2ccc(F)cc2)CC1)Nc1ccccc1Cl	i	0.68
COc1ccccc1N1CCN(Cc2ccc(OC)c(OC)c2OC)CC1	i	x
Cc1ccc(/C=N/Nc2nc3ccccc3s2)o1	i	x
CC1CCC(NC(=O)C(Cc2ccccc2)n2cccc2)CC1 (stereo not drawn)	-5.8*	-5.8
O=C(c1cc(C(=O)N2CCOCC2)c2nc3ccccc3n2c1)c1ccccc1O	i	x
COc1ccc2ccc3c(c2c1)N=CC1(O3)N(C)c2ccccc2C1(C)C (stereo not drawn)	-8.2*	-8.2
COc1ccc(S(=O)(=O)N2CCCCCC2)cc1C(=O)N(CC(C)C)C1CCS(=O)(=O)C1 (stereo not drawn)	i	x
C=CCn1cc(C(=O)OCC)c(=O)c2ccc(F)cc21	i	0.06
O=C(NCc1ccc2c3c(cccc13)C(=O)N2)c1cccs1	i	x
CC(C)Oc1cccc(C(=O)Nc2ccccc2N2CCOCC2)c1	i	x
CN1CCC(OC(=O)c2ccc(Br)cc2)CC1	i	0.43
COc1cc(/C=N/NC(=O)c2ccc(O)cc2)ccc1OCC(=O)N1CC(C)OC(C)C1 (stereo not drawn)	i	x
CCN1C(=O)N(CC)C2C1N(C(C)=O)C(=O)N2C(C)=O (stereo not drawn)	i	0.51
SMILES	KCNQ2 inh	KCNQ2 enhance
COc1ccc(N2CCN(c3nc4ccccc4n3CC(=O)c3ccccc3)CC2)cc1	-6.3*	-6.3
CCOC(=O)CN1C(=O)N[C@@H](CCc2ccccc2)[C@H](C(=O)OC)[C@H]1C	i	0.38
O=c1c2ccccc2nc(SCc2cc(F)cc3c2OCOC3)n1Cc1ccco1	-8*	-8
O=C(NCCc1cn2ccccc2n1)c1cc(COc2ccc3ncccc3c2)on1	-6*	-6
CCCCOP(=O)(OCCCC)C(Nc1ccc(C(=O)OCC)cc1)c1ccncc1 (stereo not drawn)	-5.7*	-5.7
CCCCCn1c(=S)[nH]c2ncccc2c1=O	i	3.1
COc1ccc(S(=O)(=O)N2CCCOC2CNC(=O)C(=O)NCCc2ccco2)cc1 (stereo not drawn)	i	x
Nc1c(-c2cccc([N+](=O)[O-])c2)nc2ccccn12	i	3.7
CC(NC(=O)CCc1nc2cc(S(=O)(=O)N3CCOCC3)ccc2n1C)c1ccc(S(N)(=O)=O)cc1 (stereo not drawn)	i	1.1
COC(=O)/C(=C\c1ccc2c(c1)c1ccccc1n2C)NC(=O)c1ccccc1	-7.6*	-7.6
O=C(NCC(c1ccco1)N1CCc2ccccc21)c1ccccc1 (stereo not drawn)	i	x
O=S(=O)(c1ccc(Cl)cc1)N1CCCC1c1nc2ccccc2s1 (stereo not drawn)	i	x
CC(C)(C)c1cc(C(=O)Nc2ccc(F)cc2)n(Cc2ccc(F)cc2)n1	-5.9*	-5.9
O=C(Nc1ccc2c(c1)OCO2)C1CC(=O)N(c2ccc(F)cc2)C1 (stereo not drawn)	i	0.44
O=C(Nc1nc2ccccc2s1)c1ccc(N2CCCCC2)c([N+](=O)[O-])c1	i	x
COc1cc(NC(=O)CSc2nc(=O)n(CCN3CCOCC3)c3c2CCCC3)cc(OC)c1	i	x
COc1ccc(N2CCN(S(=O)(=O)CCNC(=O)/C=C/c3ccccc3)CC2)cc1	i	0.67
COc1cccc(N2CCN(c3ncnc4c3[nH]c3ccccc34)CC2C)c1 (stereo not drawn)	-11*	-11
CCOC(=O)c1c(-c2ccc(-c3ccccc3)cc2)csc1NC(=O)CCN1CCOCC1	i	1.2
Cc1ccc(N(C)S(=O)(=O)c2ccc(-c3cnc(C4CC4)o3)cc2)cc1	-9.5*	-9.5
CCC(C)(C)n1nnnc1C(c1cccc(C#N)c1)N1CCN(c2cc(C)ccc2C)CC1 (stereo not drawn)	-5.8*	-5.8
CCOC(=O)c1cc(C)sc1NC(=O)C(c1ccccc1)c1ccccc1	-6*	-6
CN1CCN(C(=O)c2cc(=O)c3cc(Cl)cc(Cl)c3o2)CC1	i	2
